Results taken from PMC5540273 (PLoS ONE, 2017).

Experiments:
Conditions in all cases: concentration: 1 μM, replicates: in singlicate; n = 1
PRKCE = test system: PRKCE
PRKCH = test system: PRKCH
PRKCI = test system: PRKCI
PRKCQ = test system: PRKCQ
PRKD1 = test system: PRKD1
PRKD2 = test system: PRKD2
PRKD3 = test system: PRKD3
PRKG1 = test system: PRKG1
PRKG2 = test system: PRKG2
PRKR = test system: T1, PRKR
T1 construct: gene EIF2AK2

PRKX = test system: PRKX
PRP4 = test system: PRP4
PYK2 = test system: T2, PYK2
T2 construct: gene PTK2B

QSK = test system: QSK
RAF1 = test system: RAF1
RET = test system: RET
RIOK1 = test system: RIOK1
RIOK2 = test system: RIOK2
RIOK3 = test system: RIOK3
RIPK1 = test system: RIPK1
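Further: KINOMEscan kinase panel screen.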

Row | SMILES | %Inh (PRKCE) | %Inh (PRKCH) | %Inh (PRKCI) | %Inh (PRKCQ) | %Inh (PRKD1) | %Inh (PRKD2) | %Inh (PRKD3) | %Inh (PRKG1) | %Inh (PRKG2) | %Inh (PRKR) | %Inh (PRKX) | %Inh (PRP4) | %Inh (PYK2) | %Inh (QSK) | %Inh (RAF1) | %Inh (RET) | %Inh (RIOK1) | %Inh (RIOK2) | %Inh (RIOK3) | %Inh (RIPK1)
1 | Cc1nnc(-c2ccc3ncn(-c4ccc(S(C)=O)cc4)c3c2)o1 (stereo not drawn) | 3% | 4% | 0% | 3% | 0% | 35% | 0% | 0% | 13% | 0% | 3% | 0% | 12% | 0% | 0% | 7% | 6% | 11% | 20% | 4%
2 | Cl.c1ccc(Cn2cnc3cc(Nc4ncnc5ccccc45)ccc32)cc1 [GW272142] | 4% | 0% | 0% | 0% | 0% | 1% | 0% | 0% | 0% | 0% | 31% | 28% | 10% | 0% | 3% | 3% | 35% | 0% | 38% | 8%
3 | CCC(=O)c1c(-c2ccccc2)c2cc(Cl)ccc2c(=O)n1Cc1cc(S(C)(=O)=O)n(CC(N)=O)n1 | 0% | 80% | 12% | 0% | 0% | 0% | 0% | 0% | 0% | 0% | 0% | 38% | 0% | 0% | 11% | 1% | 1% | 0% | 0% | 0%
4 | Nc1ncnc2c1ncn2-c1ccc(Cl)cc1 [AH2635] | 0% | 0% | 6% | 0% | 0% | 0% | 0% | 2% | 0% | 0% | 0% | 36% | 21% | 0% | 1% | 9% | 51% | 0% | 35% | 17%
5 | CCC(=O)c1c(-c2ccccc2)c2cc(Cl)ccc2c(=O)n1Cc1ccc(C(=O)O)cc1 | 0% | 0% | 0% | 9% | 0% | 6% | 0% | 0% | 0% | 0% | 0% | 0% | 0% | 0% | 26% | 0% | 6% | 0% | 23% | 0%
6 | O=C(Nc1n[nH]c2cc(-c3ccccc3F)ccc12)C1CC1 [SB-733371] | 21% | 0% | 0% | 0% | 0% | 0% | 0% | 0% | 0% | 0% | 0% | 7% | 15% | 6% | 35% | 0% | 50% | 0% | 63% | 78%
7 | CCCC(=O)Nc1n[nH]c2ncc(-c3cccc4ccccc34)cc12 [SB-642057] | 16% | 16% | 15% | 0% | 0% | 14% | 0% | 7% | 0% | 29% | 12% | 26% | 0% | 13% | 9% | 33% | 19% | 0% | 0% | 0%
8 | CCS(=O)c1ccc(-c2coc3ccc(-c4nnc(C)o4)cc23)cc1 (stereo not drawn) | 0% | 0% | 0% | 14% | 0% | 0% | 0% | 21% | 9% | 0% | 0% | 21% | 0% | 0% | 0% | 0% | 0% | 15% | 0% | 1%
9 | Cc1ccc(-c2ccc3c(ccc4sc5c(c43)NC[C@@H](C)N=C5N(C)C)n2)cn1 | 36% | 0% | 0% | 0% | 10% | 0% | 20% | 0% | 0% | 0% | 0% | 0% | 0% | 0% | 0% | 0% | 0% | 0% | 0% | 0%
10 | Nc1n[nH]c2nnc(-c3ccccc3)c(-c3ccccc3)c12 [GW554060] | 15% | 14% | 16% | 12% | 0% | 0% | 17% | 0% | 0% | 0% | 18% | 8% | 0% | 0% | 18% | 0% | 32% | 13% | 0% | 0%
11 | Cc1nc(N(C)[C@H]2CN(C(=O)CC#N)CC[C@H]2C)c2cc[nH]c2n1 | 0% | 8% | 9% | 10% | 0% | 1% | 66% | 2% | 0% | 5% | 4% | 0% | 0% | 0% | 0% | 5% | 0% | 2% | 8% | 11%
12 | COC(=O)c1c(-c2ccccc2)c2cc(Br)ccc2c(=O)n1Cc1ccc(NC(=O)CCC(=O)O)cc1 | 0% | 7% | 0% | 21% | 0% | 0% | 0% | 0% | 0% | 0% | 10% | 0% | 16% | 0% | 14% | 5% | 0% | 0% | 0% | 0%
13 | COc1cc(Nc2nccc(N3CCC(NC(=O)C(C)c4ccc(Cl)cc4)C3)n2)cc(OC)c1OC (stereo not drawn) [GSK1379757] | 0% | 14% | 0% | 0% | 0% | 0% | 0% | 1% | 4% | 0% | 5% | 23% | 10% | 2% | 10% | 7% | 58% | 0% | 54% | 20%
14 | COc1cc(Nc2nccc(N3CCC(NC(=O)C4COc5ccccc5O4)C3)n2)cc(OC)c1OC (stereo not drawn) [GSK1379761] | 3% | 4% | 0% | 0% | 0% | 10% | 0% | 0% | 3% | 13% | 15% | 32% | 18% | 2% | 7% | 2% | 66% | 0% | 43% | 7%
15 | Nc1ncnc2c1ncn2-c1cccc(F)c1 [SKF-97560] | 3% | 0% | 22% | 20% | 0% | 10% | 9% | 0% | 10% | 0% | 0% | 0% | 6% | 13% | 14% | 1% | 38% | 19% | 49% | 22%
16 | COc1ccc(-c2cc3c(C)nc(N)nc3n([C@H]3CC[C@H](O)CC3)c2=O)cn1 | 36% | 0% | 0% | 0% | 3% | 0% | 0% | 0% | 0% | 0% | 0% | 0% | 0% | 0% | 0% | 0% | 0% | 0% | 0% | 0%
17 | Cc1c(Cn2c(C)nn3c(=O)cc(N4CCO[C@H](C)C4)nc23)cccc1C(F)(F)F [GSK2373690] | 0% | 35% | 26% | 17% | 0% | 0% | 0% | 15% | 0% | 0% | 29% | 26% | 1% | 14% | 19% | 6% | 15% | 17% | 27% | 1%
18 | CCC(=O)c1c(-c2ccccc2)c2cc(Cl)ccc2c(=O)n1Cc1cc(S(C)(=O)=O)n(CCC(C)(C)O)n1 | 0% | 3% | 23% | 37% | 1% | 4% | 0% | 0% | 21% | 0% | 30% | 0% | 0% | 8% | 14% | 14% | 8% | 42% | 0% | 20%
19 | Nc1nc(-c2ccccc2F)c(-c2ccnc3ccccc23)s1 [GW560459] | 17% | 11% | 13% | 0% | 0% | 0% | 27% | 1% | 0% | 0% | 4% | 33% | 0% | 0% | 8% | 0% | 40% | 52% | 25% | 0%
20 | CCc1ccc(-c2ccc3c(c2)-c2nn(C)cc2S(=O)(=O)N3C)cc1 | 0% | 0% | 18% | 10% | 0% | 13% | 0% | 0% | 0% | 0% | 0% | 27% | 0% | 0% | 19% | 16% | 15% | 0% | 0% | 12%
21 | COC(=O)c1c(-c2ccccc2)c2cc(Br)ccc2c(=O)n1Cc1ccc(S(C)(=O)=O)cc1 | 1% | 4% | 0% | 37% | 0% | 0% | 0% | 0% | 8% | 0% | 28% | 0% | 6% | 0% | 27% | 16% | 0% | 19% | 0% | 0%
